Data on eight molecules can be found in PubChem BioAssay (NCI).

This is part of a sample that, as a whole, favours compounds with a hit. Of some 83,000 tested, about 20% had one in any assay.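 Activity criterion: percent growth below 10, measured after cells in 96-well plates were exposed to a single compound concentration for 48 hours.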 Unmarked numbers belong to inactive results. Active and inactive are the calls of the source.

Test in all cases: NCI-60 one-dose screen, 48 h (100 = growth as untreated, 0 = no growth, -100 = all killed)
One test relates to SK-MEL-2 melanoma. As to conditions: 10 µM unless noted.
Another test deals with EKVX NSCLC. As to conditions: 10 µM unless noted.
For a further test, the system named is SN12C renal. As to conditions: 10 µM unless noted.
Another test has as its system UO-31 renal. The conditions noted are these: 10 µM unless noted.
A further test relates to TK-10 renal. As to conditions: 10 µM unless noted.
The next test relates to ACHN renal. As to conditions: 10 µM unless noted.
The next test has as its system CAKI-1 renal. The conditions noted are these: 10 µM unless noted.
Another test relates to A498 renal. The conditions noted are these: 10 µM unless noted.
The next test has as its system CCRF-CEM leukemia. As to conditions: 10 µM unless noted.
The next test relates to MOLT-4 leukemia. The conditions noted are these: 10 µM unless noted.
For a further test, the system named is SR leukemia. As to conditions: 10 µM unless noted.
For the next test, the system named is RPMI-8226 leukemia. The conditions noted are these: 10 µM unless noted.
A further test deals with OVCAR-8 ovarian. As to conditions: 10 µM unless noted.
The next test has as its system OVCAR-4 ovarian. As to conditions: 10 µM.
For another test, the system named is SK-OV-3 ovarian. The conditions noted are these: 10 µM unless noted.
Another test concerns IGROV1 ovarian. As to conditions: 10 µM unless noted.
In another test the test system is OVCAR-3 ovarian. As to conditions: 10 µM unless noted.
For the next test, the system named is HS 578T breast. The conditions noted are these: 10 µM unless noted.
Another test deals with NCI/ADR-RES ovarian. As to conditions: 10 µM unless noted.
For the next test, the system named is OVCAR-5 ovarian. The conditions noted are these: 10 µM unless noted.

As for `CCOC(=O)CC(c1ccccc1)C(C#N)c1ccccc1` (centres undefined), the growth with SK-MEL-2 melanoma is 106%; with EKVX NSCLC, 87.5%; in the test with SN12C renal it was 109%; in the test on UO-31 renal, 84%; in the test with TK-10 renal, 101%; in the test with ACHN renal, 103%. Also, the growth with CAKI-1 renal was 87.1%; with A498 renal, 91.3%; in the test with CCRF-CEM leukemia, 98.9%; in the test on MOLT-4 leukemia, 88.8%; in the test with SR leukemia it was 97.3%; with RPMI-8226 leukemia it was 91.3%. Further, the growth was 99.2% with OVCAR-8 ovarian; 98.7% in the test on OVCAR-4 ovarian; 95.1% in the test on SK-OV-3 ovarian; 108% with IGROV1 ovarian; 98.9% with OVCAR-3 ovarian; 89.4% in the test with HS 578T breast. In the test on NCI/ADR-RES ovarian, the growth is 109%.
Consider `O=C(Nc1cc(-c2cccnc2)nc(NCCCN2CCOCC2)n1)c1cc(Br)cc(C(F)(F)F)c1`, for which the growth is 81.3% in the test with SK-MEL-2 melanoma; 77.4% with EKVX NSCLC; 67.2% in the test with SN12C renal; 42% in the test on UO-31 renal; 65.4% with TK-10 renal; 75.6% in the test on ACHN renal. Moreover, the growth with CAKI-1 renal is 61.8%; in the test with A498 renal, 53.7%; with CCRF-CEM leukemia, 42.8%; with MOLT-4 leukemia, 45.1%; in the test with SR leukemia it was 4.25% (active); with RPMI-8226 leukemia, 30.2%. The growth in the test on OVCAR-8 ovarian was 58.6%; with OVCAR-4 ovarian, 62.2%; with SK-OV-3 ovarian, 92.3%; with IGROV1 ovarian, 63.1%; in the test on OVCAR-3 ovarian it was 79.9%; in the test on HS 578T breast, 54%.
On to `COc1ccccc1S(=O)Nc1ccccc1` (centres undefined), for which the growth in the test with SK-MEL-2 melanoma was 82.5%; in the test on EKVX NSCLC it was 106%; in the test on SN12C renal it was 94.4%; in the test on UO-31 renal, 85.9%; in the test on TK-10 renal it was 101%; in the test with ACHN renal, 107%. Also, the growth in the test on CAKI-1 renal is 98.2%; in the test on A498 renal, 82.9%; with CCRF-CEM leukemia it was 93.6%; with MOLT-4 leukemia, 103%; in the test with SR leukemia, 82.7%; in the test on RPMI-8226 leukemia, 99.9%. The growth was 94.2% with OVCAR-8 ovarian; 110% in the test with OVCAR-4 ovarian; 105% with SK-OV-3 ovarian; 107% with IGROV1 ovarian; 107% in the test with OVCAR-3 ovarian; 82% in the test with HS 578T breast. For the same molecule, the growth in the test with NCI/ADR-RES ovarian was 105%.
Take `COc1cc2c(cc1OC(C)=O)C(=O)CCCC2`: the growth with SK-MEL-2 melanoma is 99.3%; in the test with EKVX NSCLC, 104%; in the test with SN12C renal it was 112%; in the test on UO-31 renal, 88.4%; in the test with TK-10 renal it was 118%; in the test with ACHN renal it was 92.5%. The growth is 73.8% in the test on CAKI-1 renal; 102% in the test with CCRF-CEM leukemia; 115% with MOLT-4 leukemia; 121% with SR leukemia; 109% in the test on RPMI-8226 leukemia; 98.3% in the test with OVCAR-8 ovarian. The growth in the test on OVCAR-5 ovarian is 103%; in the test with OVCAR-4 ovarian, 95.1%; with SK-OV-3 ovarian, 117%; in the test on IGROV1 ovarian, 78.8%; with OVCAR-3 ovarian, 114%; in the test with HS 578T breast, 84.3%. For the same molecule, the growth with NCI/ADR-RES ovarian was 97.7%.
In the case of `CC(C)[N+](C)(C)CC(O)COc1cccc2ccccc12` (centres undefined), the growth with SK-MEL-2 melanoma was 104%; with EKVX NSCLC it was 101%; in the test with SN12C renal, 103%; in the test on UO-31 renal, 76.4%; in the test with TK-10 renal, 111%; in the test with ACHN renal, 101%. In addition, the growth with CAKI-1 renal is 102%; in the test with A498 renal it was 92.9%; with CCRF-CEM leukemia, 88.1%; in the test with MOLT-4 leukemia, 109%; with SR leukemia it was 107%; in the test on RPMI-8226 leukemia it was 94.1%. Moreover, the growth in the test on OVCAR-8 ovarian was 98.4%; in the test on OVCAR-4 ovarian it was 116%; in the test with SK-OV-3 ovarian, 110%; in the test with OVCAR-3 ovarian, 96.8%; in the test on HS 578T breast, 128%; in the test with NCI/ADR-RES ovarian it was 108%.
Consider `Cc1ccc(NCCN2CCCCC2)c2c(=O)c3ccccc3sc12`, for which the growth with SK-MEL-2 melanoma is 45.6%; with EKVX NSCLC, 68.6%; in the test on SN12C renal, 32%; in the test on UO-31 renal, -16.6% (active); in the test with TK-10 renal it was 42.6%; in the test on ACHN renal, 15.9%. For the same molecule, the growth with CAKI-1 renal is 38.6%; with A498 renal it was 28.3%; in the test on CCRF-CEM leukemia, 30.2%; in the test on MOLT-4 leukemia it was 11.4%; in the test on SR leukemia it was 15.3%; with RPMI-8226 leukemia, -17.1% (active). The growth is 29.2% with OVCAR-8 ovarian, 43.2% in the test with OVCAR-5 ovarian, 58.5% with OVCAR-3 ovarian and -8.32% (active) in the test with HS 578T breast.
As to `Fc1cc2[nH]ncc2c2c3c(c(-c4cn[nH]c4C(F)(F)F)nc12)C1CCC3C1` (centres undefined), the growth in the test on SK-MEL-2 melanoma is -32.6% (active); with EKVX NSCLC, 28.2%; with SN12C renal, 6.09% (active); in the test on UO-31 renal, -44.2% (active); in the test on TK-10 renal it was -11.2% (active); in the test with ACHN renal it was -0.693% (active). For the same molecule, the growth in the test with CAKI-1 renal was -5.2% (active); in the test on A498 renal it was -80.2% (active); with CCRF-CEM leukemia it was 11.5%; in the test with MOLT-4 leukemia, 6.06% (active); in the test with SR leukemia, 5.5% (active); in the test on RPMI-8226 leukemia, 7.73% (active). Moreover, the growth with OVCAR-8 ovarian is 10.2%; with OVCAR-4 ovarian it was 35%; in the test on IGROV1 ovarian, -13% (active); with OVCAR-3 ovarian it was 10.6%; in the test on HS 578T breast it was -10.8% (active); in the test on NCI/ADR-RES ovarian, 55.7%.
`CCOC(=O)c1nc2c3ccccc3ccn2c1C(=O)OC`: the growth is 102% with SK-MEL-2 melanoma; 80.2% in the test on EKVX NSCLC; 96.9% with SN12C renal; 91.7% in the test on UO-31 renal; 81.1% with TK-10 renal; 94% in the test with ACHN renal. Moreover, the growth is 97.2% in the test on CAKI-1 renal; 64% in the test on A498 renal; 88.2% in the test on CCRF-CEM leukemia; 84.5% in the test on MOLT-4 leukemia; 130% in the test on SR leukemia; 86.9% with RPMI-8226 leukemia. For the same molecule, the growth in the test with OVCAR-8 ovarian is 100%; in the test on SK-OV-3 ovarian it was 94%; with IGROV1 ovarian, 94.3%; with OVCAR-3 ovarian, 106%; in the test on NCI/ADR-RES ovarian, 102%.
